According to PubChem BioAssay (NCI):
Compounds without any hit were thinned out: in the full panel of roughly 83,000, 20% have a hit.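 Compound tested at a single concentration for 48 hours in 96-well plates; a percent growth value below 10 was scored as active.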 Active and inactive are the calls of the source.

The compounds below were run on OVCAR-4 ovarian (assay: NCI-60 one-dose screen, 48 h (100 = growth as untreated, 0 = no growth, -100 = all killed)). Conditions: 10 µM unless noted.
Description: Growth inhibition of the OVCAR-4 human tumor cell line is measured as a screen for anti-cancer activity. Cells are grown in 96 well plates and exposed to the test compound for 48 hours. Compounds are tested at a single concentration, which is 10^-5 M for most compounds. The reported endpoint is percent growth (GI% or GIPRCNT), where numbers from 0 - 100% represent growth inhibition, and numbers from -100% - 0 represent cell death. For example, a value of 40 represents 60% growth inhibition. A value of 0 means no net growth occurred over the course of the experiment. A value of -40 indicates 40% of cells at the beginning of the experiment died by the end of the experiment. A value of -100 means all cells are dead at the end of the experiment.
NCI-60 Human Tumor Cell Lines Screen was performed using the standard one-dose NCI protocol, which is described in more detail at https://dtp.cancer.gov/discovery_development/nci-60/default.htm.
Compounds with GIPRCNT values below 10 were considered active. Activity score was based on GIPRCNT using the following formula: […]
Score is 0 for GIPRCNT values of 100 or above, 50 for GIPRCNT values of 0, and 100 for GIPRCNT values of -100.

| SMILES | growth |
| --- | --- |
| CCOC(=O)c1c(C)nc2ccccc2c1/C=C/c1ccccc1 | 65% (inactive) |
| COc1ccc(N2CCC(=S)NC2=S)cc1 | 90.1% (inactive) |
| Fc1ccc2[nH]cc(-c3nc(-c4c[nH]c5ccncc45)cs3)c2c1 | -0.149% (active) |
| COc1ccc(C2=CC(c3cc(OC)c(OC)c(OC)c3)n3ncnc3N2)cc1 (stereo not given) | 41.4% (inactive) |
| CN(C)CCN1C(=O)c2cccc3c(/C=C/CN4C(=O)c5cccc6cccc(c56)C4=O)ccc(c23)C1=O | -5.6% (active) |
| COc1cc(C(=O)c2c(-c3ccccc3)oc3c(OC)cccc23)cc(OC)c1OC | 32.3% (inactive) |
| O=C1Nc2c(C(=O)O)cccc2/C1=N/c1n[nH]c(=S)s1 | 87.9% (inactive) |
| O=C(CN1CCCCCC1)Nc1nc2ccc(NCc3ccc(Cl)cc3)cc2s1 | 96.3% (inactive) |
| O=[N+]([O-])c1cc(NS(=O)(=O)c2ccccc2)ccc1NS(=O)(=O)c1ccccc1 | 106% (inactive) |
| COC(=O)CC[C@@H]1O[C@@H](c2ccc(F)cc2)[C@@H](O)[C@H]1O | 115% (inactive) |
| CC1=CC(c2ccco2)=C2C(N)=NNC2N1 (stereo not given) | 92.6% (inactive) |
| O=C(Nc1ncc(Cc2cc(C(F)(F)F)ccc2Cl)s1)c1cccs1 | 63.4% (inactive) |
| CC1C(/C=N/NC(N)=S)C(C#N)(C#N)C1(C#N)C#N (stereo not given) | 103% (inactive) |
| CCOc1ccc(-n2nc(C(=O)NCc3ccccc3OC)nc2-c2cc(OC)c(OC)c(OC)c2)cc1 | 23.4% (inactive) |
| Cc1ccc(C)c2c(C)c(C(=O)Nc3cccc(-n4cccn4)c3)oc12 | 50.4% [50 µM] (inactive) |
| Cc1ccc(S(=O)(=O)OCCCOS(=O)(=O)c2ccc(C)cc2)cc1 | 100% (inactive) |
| O=C(Nc1ncccc1OCc1ccccc1)NC1CCCCCC1 | 84.6% (inactive) |
| COc1cc(-c2nc3sccn3c2-c2ccnc(NCCNS(=O)(=O)c3ccc(Cl)cc3)n2)ccc1F | 21.3% (inactive) |
| Cc1c(CN)cc(-c2ccc(Cl)cc2)n1-c1ccccc1 | 40.3% (inactive) |
| CCCCCCCCCCCCCCCCCC1=NC(C)(C)CN1CC(C)O (stereo not given) | 94.4% (inactive) |

| SMILES | growth |
| --- | --- |
| COc1cc(/C=C2\CN(S(=O)(=O)c3ccccc3)C/C(=C\c3cc(CN4CCCCC4)c(O)c(OC)c3)C2=O)cc(CN2CCCCC2)c1O | -69.8% (active) |
| CCNc1ccc(-c2nc3ccccc3n3cccc23)cc1 | 72.7% (inactive) |
| NC1(CO)COC(c2ccccc2)OC1 (stereo not given) | 130% (inactive) |
| COC(=O)CCC/C=C\C[C@H]1C=CC(=O)/C1=C/C[C@@H](O)C/C=C\CC(F)(F)F | 34% (inactive) |
| CCCCCCCC/C=C\CCCCCCCCOc1ccc(CC(=O)NCC[N+]2(C)CCOCC2)cc1 | 97.3% (inactive) |
| Cc1c(Cl)cccc1C(=O)Nc1nc2c(s1)CN(C(=O)c1ccc(C(F)(F)F)cc1)CC2 | 38.5% (inactive) |
| CCN(CC)CCN1C(=O)c2c(c(C)c3c(oc4ccc(O)cc43)c2C)C1=O | 14.9% (inactive) |
| O=C(O)[C@@H](Cc1ccc2ccccc2c1)NC(=O)n1c2ccccc2c2ccccc21 | 43.9% (inactive) |
| Cc1ccc(/C=C/C(=O)Nc2ncc(Cc3ccc(F)cc3)s2)o1 | 85.4% (inactive) |
| Cc1nnc(-c2ccc3c(c2)nc(/C=C/c2ccccc2)n3C2CCCCC2)o1 | 82.3% (inactive) |
| CN1C(=O)/C(=C2\SC(=Nc3ccccc3)N(Nc3ccccc3)C2=O)c2ccccc21 | 111% (inactive) |
| CC(C)(C)n1cc(-c2ccnc(NCCCNS(=O)(=O)c3ccc(C(F)(F)F)cc3)c2)c(-c2cccc(F)c2)n1 | 99.7% (inactive) |
| C=C1C(=O)O[C@H]2[C@H]1CC/C(COC(=O)/C=C\C(=O)NCc1ccc(Cn3c(=O)sn(CCCl)c3=O)cc1)=C\CC[C@@]1(C)O[C@@H]21 | 96.3% (inactive) |
| COc1cc(-c2nc3cc(Cl)c(Cl)cc3[nH]2)ccc1OCC(=O)N=Nc1c(O)[nH]c2ccc(Cl)cc12 | 12.2% (inactive) |
| Cc1ccc(C)c(/C=C2\CN(C(=O)OC(C)(C)C)C/C(=C\c3cc(C)ccc3C)C2=O)c1 | 22% (inactive) |
| COc1cc(/C=C/C(=O)/C=C(O)/C=C/c2ccc(OC(=O)C34CC5CC(CC(C5)C3)C4)c(OC)c2)ccc1OC(=O)C12CC3CC(CC(C3)C1)C2 | 104% (inactive) |
| Cc1nc2cc(O)c(O)cc2cc1Oc1ccc(NC(=O)Nc2ccc(Cl)c(Cl)c2)cc1 | 67.7% (inactive) |
| O=C1Nc2ccccc2/C1=C\c1c[nH]c2ccc(Br)cc12 | 54.7% (inactive) |
| Cc1ccc(/C=C/C(=O)c2ccc(-n3cc(CN4CCN(c5cc6c(cc5F)c(=O)c(C(=O)O)cn6C5CC5)CC4)nn3)cc2)cc1 | 94.8% (inactive) |
| O=S(=O)(NCCCNc1nccc(-c2c(-c3cccc(F)c3)nc3occn23)n1)c1ccc(F)cc1 | 37% (inactive) |
